# PubChem BioAssay (NCATS)
# Records with an inconclusive call do not appear. Peptide text beside a SMILES is read from it.
# Assay: qHTS Assay for Lipid Storage Modulators (AID 1519)
# Settings: Drosophila S3 cells, BODIPY lipid droplet/cell ratio, laser cytometry; measured here: lipid channel max response; cells loaded with oleic acid
# Outline: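 Cells seeded at 5,000 per well were treated with compounds over a concentration series and loaded with oleic acid (400 uM, as added). Lipid droplet fluorescence (488 nm excitation, 500-530 nm channel) was read by laser-scanning cytometry and normalized to 20 uM Triacsin C.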
row,SMILES,max response [%]
1,CN(C)CCCOC1C(C(O)CO)OC2OC(C)(C)O[C@@H]21 (some centres undefined),18.7
2,CCC(C)C(=O)OC1CCC=C2C=CC(C)C(CCC3CC(O)CC(=O)O3)[C@@H]21 (some centres undefined),6.43
3,CC(=O)OC1CCC2C3CCc4cc(O)ccc4C3CCC12C (centres undefined),8.25
4,CC[C@@]12CCCN3CCc4c(n(c5ccccc45)[C@](O)(C(=O)OC)C1)C32 (some centres undefined),38.6
5,NC(C(=O)O)[C@@H]1CC(Cl)=NO1 (some centres undefined),29
6,CN1CC(=O)N=C1N,9.11
7,OCC1OC([S-])[C@H](O)C(O)C1O.[Au+] (some centres undefined),19.8
8,CC(C)C1CCC(C(=O)NC(Cc2ccccc2)C(=O)O)CC1 (centres undefined),10.2
9,CCC(CCC(C)C1CCC2C3CC=C4CC(O)CC[C@@]4(C)C3CC[C@@]12C)C(C)C (some centres undefined),15.1
10,C[C@]12CCC(=O)C=C1CCC1C2C(=O)C[C@]2(C)C1CC[C@]2(O)C(=O)CO (some centres undefined),22
11,OCC1O[C@H](OC2C(CO)O[C@@](O)(CO)C2O)C(O)C(O)C1O (some centres undefined),24
12,CC1(C)OC2CO[C@]3(COS(N)(=O)=O)OC(C)(C)OC3C2O1 (some centres undefined),8.91
13,CC1(C)OC2CC(=O)OC[C@@]23C1CC(=O)[C@]1(C)C3CC[C@@]2(C)C(c3ccoc3)OC(=O)C3O[C@@]321 (some centres undefined),29.2
14,CC1=C(CCC(=O)O)c2cc3nc(cc4[nH]c(cc5[nH]c(cc1n2)c(C)c5C(C)O)c(C)c4C(C)O)C(C)=C3CCC(=O)O (centres undefined),18.6
15,CCOC(=O)C1=CC(OC(CC)CC)C(NC(C)=O)C(N)C1 (centres undefined),27.8
16,COC1C=CO[C@@]2(C)Oc3c(C)c(O)c4c(O)c(c5c(nc6cc(C)ccn65)c4c3C2=O)NC(=O)/C(C)=C\C=CC(C)C(O)[C@@H](C)C(O)C(C)[C@@H](OC(C)=O)C1C (some centres undefined),-14.4
17,COC(=O)C(Cc1ccccc1)NC(=O)C(N)CC(=O)O (stereo not drawn) (H-Asp-Phe-OMe; configuration not given here),3.61
18,C[C@]12C=CC(=O)C=C1CCC1C2C(O)C[C@]2(C)C1CC[C@]2(O)C(=O)CO (some centres undefined),24.5
19,CC1(C)S[C@H]2C(NC(=O)[C@@H](N)c3ccc(O)cc3)C(=O)N2[C@@H]1C(=O)O (some centres undefined),32.6
20,CC(C)=CCC[C@](C)(O)C1CC=C(C)CC1 (some centres undefined),4.12

row,SMILES,max response [%]
1,CO[C@]12C(COC(N)=O)C3=C(C(=O)C(C)=C(N)C3=O)N1CC1NC12 (some centres undefined),11.5
2,Cc1cc(O)c(C=O)c2c1C(=O)Oc1c(C)c(O)c3c(c1O2)C(O)OC3=O (centres undefined),21
3,C[C@]1(c2ccccc2)OC(C(=O)O)=CC1=O,-6.08
4,CC(=O)N[C@H](CC(C)C)C(=O)O,16.6
5,COc1c(O)cc(O)cc1O,4.87
6,COc1ccc2cc(C(C)CO)ccc2c1 (centres undefined),24.6
7,COC1C=CO[C@@]2(C)Oc3c(C)c(O)c4c(O)c(c(C=NN5CCN(C)CC5)c(O)c4c3C2=O)NC(=O)/C(C)=C\C=CC(C)C(O)[C@@H](C)C(O)C(C)[C@H](OC(C)=O)C1C (some centres undefined),10.6
8,CC1CCC(C(C)C)C(=O)C1 (centres undefined),14.2
9,CNC1CC(N)[C@H](O)[C@@H](O[C@@H]2OC(CO)C3OC4(OC(C(N)CO)C(O)C(O)C4O)O[C@@H]3[C@H]2O)C1O (some centres undefined),7.53
10,CC[C@H](C(=O)[C@H](C)[C@H](O)[C@H](C)CCc1ccc(C)c(O)c1C(=O)O)[C@H]1O[C@](CC)([C@@H]2CC[C@@](O)(CC)[C@H](C)O2)C[C@H]1C,-85.1
11,CCCC(=O)O[C@]1(C(=O)CO)CCC2[C@@H]3CCC4=CC(=O)CC[C@]4(C)C3C(O)C[C@]21C (some centres undefined),23.2
12,CC(=O)[C@]1(O)CCC2C3C=C(Cl)C4=CC(=O)C5CC5[C@@]4(C)C3CC[C@]21C (some centres undefined),14.3
13,Cc1cc(O)c(C=O)c2c1C(=O)Oc1c(COC(=O)/C=C/C(=O)O)c(O)c(C(=O)O)c(C)c1O2,3.61
14,CC(=O)N[C@@H]1C(O)OC(CO)C(O)C1O (some centres undefined),11.6
15,C/C1=C2N=C(/C=C3N=C(/C(C)=C4\[N-]C(C)(C5N=C1C(C)(CCC(=O)NCC(C)OP(=O)([O-])O[C@H]1C(O)C(n6cnc7cc(C)c(C)cc76)O[C@@H]1CO)C5CC(N)=O)C(C)(CC(N)=O)C4CCC(N)=O)C(C)(CC(N)=O)C\3CCC(N)=O)C(C)(C)C/2CCC(N)=O.[CH2-]C1OC(n2cnc3c(N)ncnc32)C(O)C1O.[Co] (some centres undefined),29.7
16,O=C1OC(CO)C(O)C(O)C1O (centres undefined),26.8
17,CNC1C(OC2C(O[C@@H]3C(O)C(O)[C@@H](N=C(N)N)C(O)C3N=C(N)N)OC(C)[C@@]2(O)CO)OC(CO)C(O)C1O (some centres undefined),25.4
18,COc1cc(C2c3cc4c(cc3C(O[C@@H]3OC5COC(c6cccs6)OC5C(O)C3O)C3COC(=O)C23)OCO4)cc(OC)c1O (some centres undefined),-100
19,Nc1nc2ncc(CNc3ccc(C(=O)NC(CCC(=O)O)C(=O)O)cc3)nc2c(=O)[nH]1 (centres undefined),24.2
